# Measured values as given in PubChem BioAssay (NCI).
# Compounds without any hit were thinned out: in the full panel of roughly 83,000, 20% have a hit.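 How to read the values: 0–100, growth inhibition (40 = 60% inhibited); 0, no net growth; -100 to 0, cell death (-40 = 40% of starting cells died; -100 = all dead).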 Unmarked numbers belong to inactive results. Active and inactive are the calls of the source. Rule for the calls: active = growth percent below 10; inactive = the rest.
# Tested on: HL-60(TB) leukemia
# Assay: NCI-60 one-dose screen, 48 h (100 = growth as untreated, 0 = no growth, -100 = all killed)
# Settings: 10 µM unless noted
row,Structure (SMILES),growth
1,CN1CCN(Cc2ccc(C(=O)Nc3cncc(C#Cc4cnc(N)c5ccccc45)c3)cc2C(F)(F)F)CC1,-71.5% (active)
2,Cc1c(Cn2cc(COc3ccc(Br)cc3)nn2)c(C)c(Cn2cc(COc3ccc(Br)cc3)nn2)c(C)c1Cn1cc(COc2ccc(Br)cc2)nn1,89.8%
3,Cc1cc(=O)n(-c2ccc(F)cc2)[nH]1,101%
4,COc1ccccc1NC(=O)Nc1ccc(-c2nc3ccccc3o2)cc1,88.5%
5,COc1ccc(C(=O)c2ccccc2CN2C(=O)c3ccccc3C2=O)cc1,103%
6,CCCCCCCCNc1cc2c3c(c1)CCCN3CCC2,-3.66% (active)
7,Cc1ccc([N+](=O)[O-])c(C)n1,115%
8,COc1ccc(/C=C2\Oc3cc(OCCCCCN4CCCCC4)ccc3C2=O)cc1OC,97.8%
9,COc1cc(-c2nc(C(=O)NCC(=O)O)nn2-c2ccc(Cl)cc2)cc(OC)c1OC,101%
10,CCO/C=N/NC(=O)c1ccncc1,102%
11,COc1cc(/C=C2\C(=O)ON=C2C)cc(OC)c1OC,98.1%
12,COc1ccc(C(=O)COc2ccc(/C=C3\Oc4ccc(OC)cc4C3=O)cc2)cc1,94.1%
13,O=C(Nc1cccc(Br)c1)c1cc(=O)[nH]c2ccccc12,108%
14,C/C(=N\O)c1ccccn1,112%
15,COc1cc2cc(Oc3ccc(NC(=O)Nc4ccc(Cl)c(C(F)(F)F)c4)cc3)c(C)nc2cc1OC,-40.6% (active)
16,Cc1cc(O)ccc1Sc1ccccc1[N+](=O)[O-],115%
17,COC1=CC(c2ccc[nH]2)=N/C1=C\c1[nH]c(C)c(CC(=O)NCc2ccccc2)c1C,-0.337% (active)
18,CCN1C(=O)N(CC)C2C1NN=c1s/c(=C\c3ccccc3F)c(=O)n12 (stereo not given),-48.1% (active)
19,CC(C)n1nc(C#Cc2cccc(O)c2)c2c(N)ncnc21,-57.9% (active)
20,CS(=O)(=O)c1nccc(-c2c(-c3cccc(OCc4ccccc4)c3)nc3sccn23)n1,82.8%

row,Structure (SMILES),growth
1,COc1ccc(-c2nc(SCC(=O)Nc3ccc(C(=O)/C=C/c4ccc(Cl)cc4)cc3)[nH]c(=O)c2C#N)cc1,105%
2,N#C/C(=C1\SC(=O)CN1c1ccccc1)c1nc2ccccc2s1,92.8%
3,CCOc1nc(-c2ccccc2)cc2c(O)c(C(=O)n3nc(C)cc3C)[nH]c(=O)c12,103%
4,CCOc1nc(-c2ccccc2)cc2c(O)c(C(=O)N/N=C/c3ccc(O)cc3O)[nH]c(=O)c12,19.7%
5,Cc1n[nH]c(C)c1-c1c(C)n[nH]c1C,-6.88% (active)
6,Clc1ccc(CCC(Cn2ccnc2)Sc2c(Cl)cccc2Cl)cc1 (stereo not given),2.26% (active)
7,Fc1ccc(C2CC(c3cccc(Nc4ccncc4)c3)=NN2c2cc(Cl)cc(Cl)c2)cc1 (stereo not given),-13.2% (active)
8,CCC/C=C(\C)C(C)(C#N)C(=O)OCC (stereo not given),103%
9,O=C(Nc1cccc2c1C(=O)c1cccc(NC(=O)c3ccc(C(=O)Nc4cccc5c4C(=O)c4cccc(NC(=O)c6ccccc6)c4C5=O)cc3)c1C2=O)c1ccccc1,83.4%
10,Nc1c(Cl)cc([N+](=O)[O-])cc1Br,101%
11,COc1cnc2c(c1)C(=O)c1c-2n(CCCN2CCNCC2)c(=O)c2cc([N+](=O)[O-])ccc12,-49% (active)
12,COc1ccc(C(=O)n2nc(-c3ccccc3)nc2N)cc1OC,80%
13,c1ccc(CNc2nc(Nc3ccccc3)nc3ccccc23)cc1,95.6%
14,CC1CCc2c(C(=O)Nc3ncc(Cc4cccc([N+](=O)[O-])c4)s3)csc2C1 (stereo not given),-26.3% (active)
15,CCCCCCCCN1C(=O)/C(=c2\sc3n(c2=O)C2C(NN=3)N(CC)C(=O)N2CC)c2ccccc21 (stereo not given),114%
16,COc1ccc(C2C(N)=NNC2c2cccc(O)c2)cc1 (stereo not given),97.9%
17,Nc1cc2c(cc1N)-c1cc(N)c(N)cc1C2,103%
18,COc1ccc2[nH]cc(/C=C3/C(=O)Nc4ccc(Cl)cc43)c2c1,53.4%
19,COc1cc(-c2cc(-c3ccc(Nc4nc(Nc5ccccc5)nc(Nc5ccc(Cl)cc5)n4)cc3)nc(N)n2)cc(OC)c1OC,96.8%
20,O=C(CNC(=O)c1cccc2ccccc12)Nc1ccccc1Oc1ccccc1,7.14% (active)
